ELG1 DNA repair – inhibitors of ELG1-dependent DNA repair in HEK293T cells | HEK293T ELG1-luciferase reporter, luminescence, 16 h; DNA damage induced by 5-fluorouridine | Potency, µM (series often up to 46.1 µM), usual class: inhibitors | hit rate 2.3% among 330,000; also: nearly all actives have a fitted effect of over 55% in size
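DMSO vehicle served as the neutral condition. Each well held 2,000 cells given 5-fluorouridine plus compound; after 16 hr at 37 °C/5% CO2, ONE-Glo was added and luciferase measured 30 min later.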
Giardia kill – kills Giardia lamblia; Giardia lamblia trophozoite viability; activity change, % at 7.66 µM, hits read low; hit rate 0.15% among 340,000; AID 540267; in the data active = activity change below about -80%; inconclusive = between about -30% and that limit;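 also: parasites exposed to compound for two days anaerobically before the ATP read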
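Trophozoite viability was measured as ATP-dependent luminescence, read 15-30 min after reagent addition. Before that, parasites at 100 cells/well were exposed to compounds for 48 h, anaerobically, at 37 deg C.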
Sfp inh – inhibitors of Bacillus subtilis Sfp phosphopantetheinyl transferase. Q9F4F7. Biochemical Sfp PPTase activity, qHTS. Potency, µM, hits mostly inhibitors. hit rate 3.5% among 310,000. AID 1490;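 also: the enzyme is Sfp with the accession as filed and its product quenches rhodamine fluorescence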
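Step 1, compound plus 15 nM Sfp-PPTase, 15 min, room temperature. Step 2, add rhodamine-CoA (5 uM) and BHQ-2-YbbR (12.5 uM). Step 3, read 525/598 nm fluorescence at 0 and 30 min.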
FBPA coupling cs – coupling enzyme interference in Giardia aldolase counter-screen; coupling enzyme system counterscreen, AmpLite Red fluorescence; activity change, negative = inhibition, % at 58.2 µM, hits read low; hit rate 0.67% among 290,000; AID 2472; in the data active = activity change below about -30%
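Coupling enzymes only (glyceraldehyde-3-phosphate) + compound, at 57.5 uM final, 10 min RT; add substrate/coupling/AmpLite Red mix, 20 min RT; fluorescence ex 525/em 598 nm. Actives flag coupling-system interference.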
Of the large screens only hits and unclear results are named; the others gave an inactive call; ! = not active in a repeat. Sampled rows, rich in hits. Any-hit rate of the full collection: about 5.5%. Unless noted, calls follow the shape of the dose curve; as a rule, active = well fitted curve in the direction sought with a large enough effect; inconclusive = small, poorly fitted or top-dose-only effect, or another doubt; inactive = no such curve, though single readings can be large; an effect the other way counts as inactive or inconclusive.

COc1ccc(-c2nc(-c3ccccc3)oc2Nc2ccccc2C)cc1	none (no result: ELG1 DNA repair, Giardia kill)
C=CC[C@@H](CC(=O)N[C@H](CO)Cc1ccccc1)C(=O)N[C@H](COC(=O)[C@@H](CC=C)Cc1ccc(F)cc1)Cc1c[nH]c2ccccc12	ELG1 DNA repair 21µM (no result: Sfp inh, FBPA coupling cs)
Cc1ccccc1Nc1nnc(SCc2cc([N+](=O)[O-])cc3c2OCOC3)s1	ELG1 DNA repair inconclusive
C/C(=N/Nc1ccc(C(=O)O)cc1)c1ccc(O)c(O)c1O	ELG1 DNA repair inconclusive, Sfp inh 40µM, FBPA coupling cs -34
O=C(Nc1ccnn1C1CCN(C(=O)c2cccc(Cl)c2)CC1)C1CC1	ELG1 DNA repair inconclusive (no result: FBPA coupling cs)
CCn1nc(C(=O)NCCc2ccc3c(c2)OCCO3)c2ccccc2c1=O	none (no result: Sfp inh, FBPA coupling cs)
CCN1CCC2(CC1)C(C#N)=C(N)Oc1c2sc2nc(C)cc(C)c12	Sfp inh 50µM
Cc1ccc(CC(=O)NCC(O)c2ccccc2)cc1 (stereo not given)	none
CC(C)(C)OC1NS(=O)(=O)OCC1NCOC(Cl)(Cl)Cl (stereo not given)	Sfp inh 13µM
O=C(Nc1ccccc1)C(Cl)C(=O)c1ccccc1 (stereo not given)	ELG1 DNA repair inconclusive, Sfp inh 14µM
COc1cccc(OCCn2cccc2/C=C2/C(=N)N3OC(C)=CC3=NC2=O)c1	ELG1 DNA repair inconclusive
C/C(=N\NC(=O)CSCc1ccccc1Cl)c1cc(O)ccc1O	ELG1 DNA repair 18µM, Sfp inh inconclusive
O=C(Nc1cccc(/C=C/c2ccccn2)c1)c1ccc(-n2cncn2)c([N+](=O)[O-])c1	ELG1 DNA repair 9.2µM (no result: Sfp inh, FBPA coupling cs)
Cc1ccc(NS(=O)(=O)c2cccc(C(=O)Nc3cc(C)on3)c2)cc1	ELG1 DNA repair 21µM
COc1ccc(OC)c(N2C(=NC(=O)C3CCCCC3)SC3CS(=O)(=O)CC32)c1 (stereo not given)	none
Cc1ccc(-n2ncc(-c3nnc(SCC(=O)NC4CCCC4)o3)c2N)cc1C	ELG1 DNA repair 12µM
N#Cc1nc(-c2ccc(OCc3ccc(Cl)cc3)cc2)oc1N1CCCCC1	none (no result: ELG1 DNA repair, Sfp inh, FBPA coupling cs)
CC(C)Cn1c(N)c(C(=O)COC(=O)c2cc(-c3ccccc3)nc3ccccc23)c(=O)n(C)c1=O	ELG1 DNA repair 7.3µM, Giardia kill inconclusive
CCCN1C(=O)/C(=C/c2ccc(N3CCCC3)c(C)c2)NC1=S	ELG1 DNA repair 10.3µM
O=C(CN1CCN(C/C=C/c2ccccc2)CC1)Nc1cc([N+](=O)[O-])ccc1Cl	ELG1 DNA repair inconclusive, Sfp inh 45µM
Cc1cc(C)c(S(=O)(=O)Nc2nccs2)c(C)c1	none
S=c1[nH]nc(COc2ccccc2)n1/N=C/c1ccco1	none
COc1ccc2c(c1OC)C(=O)OC2N1C(=O)CC[C@H]1C(=O)Nc1ccc(F)cc1F (stereo not given in full)	none
COc1ccc(C(=S)Nc2ccc(C)cc2)cc1	ELG1 DNA repair inconclusive, Sfp inh 32µM
NC(=O)c1ccsc1NC(=O)c1nc(-c2ccccc2)n(-c2ccccc2)n1	ELG1 DNA repair 18µM
CCOC(=O)N1CCN(C(=O)CSc2nc3c([nH]c4ccccc43)c(=O)n2CCOC)CC1	ELG1 DNA repair 7.3µM (no result: FBPA coupling cs)
COc1ccc(OC)c(-c2csc(NC(=O)c3ccc(OCC4CCCO4)cc3)n2)c1 (stereo not given)	ELG1 DNA repair 6.5µM
CCCCCC(=O)c1cc(CC(C(=O)OC)C(=O)OC)cc2cc(OC)c(OC)cc12	none (no result: ELG1 DNA repair, Giardia kill)
COc1cc2c(cc1OC)CN(c1nc(CN3CCOCC3)nc3sc4c(c13)CCC(C)C4)CC2 (stereo not given)	ELG1 DNA repair 7.3µM
O=C(COC(=O)c1ccc(S(=O)(=O)NCc2ccco2)cc1)Nc1ccccc1OC(F)F	Sfp inh 31.6µM
c1cnc2nc(-c3ccc4c(c3)OCO4)cn2c1	ELG1 DNA repair inconclusive
Cc1ccccc1C(=O)N1CCN(c2ccc(NC(=O)c3ccc4c(c3)OCO4)cc2)CC1	ELG1 DNA repair 5.8µM
CCCCC[C@H](O)/C=C/[C@@H]1[C@@H](C/C=C\CCCC(=O)O)[C@H](O)C[C@H]1O	none (no result: ELG1 DNA repair, Giardia kill)
CN[C@@H](CC(C)C)C(=O)N[C@@H]1C(=O)N[C@H](CC(N)=O)C(=O)N[C@@H]2C(=O)N[C@H]3C(=O)N[C@H](C(=O)N[C@H](C(=O)O)c4cc(O)cc(O)c4-c4cc3ccc4O)[C@H](O)c3ccc(c(Cl)c3)Oc3cc2cc(c3O[C@H]2O[C@@H](CO)[C@@H](O)[C@@H](O)[C@@H]2O[C@@H]2C[C@](C)(N)[C@H](O)[C@H](C)O2)Oc2ccc(cc2Cl)[C@@H]1O	none (no result: ELG1 DNA repair, Giardia kill)
CC(=O)C1=C(C)NC(SCC(N)=O)=C(C#N)C1C (stereo not given)	Sfp inh 40µM
CCOC(=O)N1CCN(c2cc(NCCC(=O)O)c3c4c(onc24)-c2ccccc2C3=O)CC1	ELG1 DNA repair inconclusive, FBPA coupling cs -54
C[C@@H](CO)[C@H](/C=C/c1ccccc1)CCO[Si](c1ccccc1)(c1ccccc1)C(C)(C)C	none (no result: ELG1 DNA repair)
O=C(CCS(=O)(=O)c1ccccc1)Nc1nc2ccc(F)cc2s1	none (no result: Sfp inh, FBPA coupling cs)
COc1ccccc1C(=O)Nc1ccnn1C1CCN(CCCc2ccccc2)CC1	none
CN(C)c1ncc2nc(-c3ccc(Cl)cc3)c(=O)n(C3CC3)c2n1	none (no result: ELG1 DNA repair, Giardia kill)
CN(Cc1ccccc1)C(=O)CCCn1c(=O)c2cccn2c2cccnc21	none (no result: FBPA coupling cs)
COc1ccc(-n2c(-c3ccc(Br)cc3)c[n+]3c2CCc2ccccc2-3)cc1	ELG1 DNA repair inconclusive
CCN(CC)C(=O)c1cccc(NC(=O)c2cc(C3CC3)nc3c2cnn3C(C)C)c1	ELG1 DNA repair inconclusive (no result: Sfp inh, FBPA coupling cs)
O=C(Nc1ccc(N2CCOCC2)c(Cl)c1)c1ccc([N+](=O)[O-])o1	Giardia kill -89
O=C(NC1CCCC1)c1cnn2c(C(F)(F)F)cc(-c3ccc4c(c3)OCO4)nc12	ELG1 DNA repair 4.11µM
C/C(N)=C(/C#N)C(=O)CSc1nc2ccccc2c(=O)n1Cc1ccc(F)cc1	ELG1 DNA repair inconclusive, Sfp inh 71µM
CCOC(=O)c1cc2c(=O)n3ccccc3nc2n(C)c1=NC(=O)c1c(-c2c(F)cccc2Cl)noc1C	none (no result: ELG1 DNA repair, Sfp inh, FBPA coupling cs)
COc1cc(/C=C2\CCCc3c2nc2ccccc2c3C(=O)O)cc(OC)c1O	Sfp inh 11µM
O=C1C(Cl)=C(N2CCCCC2)C(=O)C(Cl)=C1c1cnc(N2CCCCC2)s1	ELG1 DNA repair inconclusive, Sfp inh 18µM, FBPA coupling cs -46
CC(C)CNC(=O)C(=O)NN=C1CCCCCC1	none
CCOC(=O)c1ccc(NC(=S)Nc2ccc3[nH]c(=O)[nH]c3c2)cc1	ELG1 DNA repair inconclusive, Sfp inh 40µM
COc1ccc2nc3c(c([Si](C)(C)C(C)(C)C)c2c1)Cn1c-3cccc1=O	none (no result: ELG1 DNA repair, Giardia kill)
COc1ccc(S(=O)(=O)N(C)C)cc1NC(=O)COC(=O)C1CC1	none (no result: Sfp inh, FBPA coupling cs)
Oc1cc2c(cc1O)[C@@H]1c3ccc(O)c(O)c3OC[C@]1(O)C2	Sfp inh 32µM (no result: ELG1 DNA repair, Giardia kill)
CCn1ncc(NC(=S)Nc2ccc3c(c2)OCO3)c1C(N)=O	Sfp inh 56µM
Cc1ccc(NCc2ccccc2OCc2ccccc2F)cc1	none
COc1ccc(NC(=O)CN2CCC(C(=O)c3ccc(C)cc3)CC2)c(OC)c1	ELG1 DNA repair inconclusive
CC(Cl)C(=O)NNc1cccc(Cl)n1 (stereo not given)	Sfp inh 50µM
O=C(O)c1cc(S(=O)(=O)N2CCCCC2)ccc1N1CCOCC1	none (no result: Sfp inh, FBPA coupling cs)
Cc1ccc(C(CNS(=O)(=O)c2ccc([N+](=O)[O-])cc2)N2CCN(C)CC2)cc1 (stereo not given)	ELG1 DNA repair inconclusive (no result: Sfp inh, FBPA coupling cs)
O=C(CSc1nnc(-c2ccc(Cl)cc2)n1-c1ccc(Cl)cc1)N/N=C/c1ccco1	ELG1 DNA repair 23µM
CCCN(CCC)CCCNC(=O)c1ccc(CS(=O)(=O)c2c(Cl)cccc2Cl)o1	none
CC1(C)c2[nH]c3ccccc3c2C[C@@H]2C(=O)N(Cc3ccc(F)cc3)C(=O)N21	none (no result: ELG1 DNA repair, Sfp inh, FBPA coupling cs)
CCOC(=O)c1c(N)sc(C(=O)Nc2ccccc2F)c1C	ELG1 DNA repair inconclusive, Giardia kill inconclusive
CCOC(=O)c1cc2c(=O)n3ccccc3nc2n(C(C)C)c1=NC(=O)c1c(-c2c(F)cccc2Cl)noc1C	ELG1 DNA repair 5.8µM
Cc1ccc(-c2cc(C(=O)OCC(=O)N(C)C3CCS(=O)(=O)C3)c3ccccc3n2)o1 (stereo not given)	ELG1 DNA repair inconclusive, Sfp inh 20µM
O=C(Nc1nc(-c2cccs2)cs1)c1ccc(S(=O)(=O)N2CCCC2)cc1	ELG1 DNA repair 16µM
Cc1nnc(SCC(=O)c2ccc([N+](=O)[O-])cc2)s1	Giardia kill inconclusive, Sfp inh 50µM
CCN1C(=O)[C@H]2[C@H]3[C@H](O)[C@H](O)C/C(=N/OCC(C)C)[C@H]3CC[C@@H]2C1=O	none (no result: ELG1 DNA repair, Giardia kill)
